FBPA Giardia inh: inhibitors of Giardia lamblia fructose-1,6-bisphosphate aldolase; purified Giardia FBPA; Potency, µM (highest dose often 59.6 µM), without a hit: at the top dose activity, negative = inhibition, usual class: inhibitors; 290,000 tested, 0.71% active; further: potency means the concentration at half of the fitted maximal effect; nearly all actives have a fitted effect of over 55% in size
Target sequence (A8B2U2 whole entry, looked up): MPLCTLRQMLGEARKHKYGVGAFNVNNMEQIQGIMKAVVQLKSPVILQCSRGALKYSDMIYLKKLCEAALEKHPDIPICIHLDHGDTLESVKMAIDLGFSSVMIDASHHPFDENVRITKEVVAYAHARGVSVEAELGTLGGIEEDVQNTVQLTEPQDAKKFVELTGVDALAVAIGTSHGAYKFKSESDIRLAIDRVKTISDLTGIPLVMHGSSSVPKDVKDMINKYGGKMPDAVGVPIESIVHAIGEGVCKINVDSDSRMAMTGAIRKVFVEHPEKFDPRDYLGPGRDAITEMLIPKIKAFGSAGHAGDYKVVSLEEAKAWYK
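40 nM FBPA preincubated 10 min at RT with compound (up to 57.5 uM final), then substrate plus GAPDH/TPI/NAD/arsenate coupling and diaphorase/resazurin added. Fluorescence read after 20 min at RT, 525/598 nm.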
Pf growth 48h: P. falciparum growth inhibition at 48 hours (one generation); AID 504832; P. falciparum luciferase growth in erythrocytes, 48 h; Potency, µM (doses to about 28.7 µM), for the others: at the top dose activity change, negative = inhibition, actives largely listed as inhibitors; 310,000 tested, 5.9% active; further: potency means the concentration at half of the fitted maximal effect
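Luciferase-expressing P. falciparum in infected erythrocytes (2% hematocrit, 0.1% parasitemia final) in RPMI 1640/0.5% Albumax were exposed to compound for 48 hours at 37 C, 5% CO2; growth read as luminescence.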
Pf growth 96h: P. falciparum growth inhibition at 96 hours; P. falciparum luciferase reporter growth, 96 h; 320,000 tested, 6.9% active; Potency, µM (series often up to 28.7 µM), without a hit: at the highest dose activity change, negative = inhibition, usual class: inhibitors; further: potency means the concentration at half of the fitted maximal effect
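Plates of compound plus infected erythrocytes (2% hematocrit, 0.05% parasitemia final) incubate 96 hours, 37 C, 5% CO2. Detection reagent added; reduced luminescence from the parasites' luciferase reporter flags inhibition.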
HCMV inh: inhibitors of human cytomegalovirus; HFF cells, HCMV-luciferase reporter, 72 h; hits give low values; activity change, negative = inhibition, % at 57.5 µM; 410,000 tested, 4.5% active; AID 1259415; in the data active means activity change below about -60%; inconclusive means no clear call, values can overlap the other calls; inactive means above about -39%
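Screen run at 2 compound doses on HFFs infected with reporter HCMV, MOI 1 PFU/cell. Luciferase activity from cell lysates at 72 h post infection gave inhibition relative to buffer-only and Salinomycin wells.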
Sm TGR inh: blocks Schistosoma mansoni thioredoxin glutathione reductase; purified TGR, DTNB reduction, TNB absorbance 405 nm; Potency, µM (highest dose often 114 µM), without a hit: at the top dose activity change, negative = inhibition, usual class: inhibitors; 360,000 tested, 3% active; AID 485364; further: potency means the concentration at half of the fitted maximal effect; nearly all actives have a fitted effect of over 60% in size
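TGR 20 nM + NADPH 100 uM (dispensed conc.), cpd preinc 15 min RT; start with NADPH (500 uM addition) then DTNB (15 mM addition). Kinetic TNB absorbance, 405 nm filter. Four-parameter Hill fit across titration.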
The depositor's hits bear a star; ! = not confirmed by another sample. The list is not random: actives were taken first. Their share in the collection is about 14%. Unless noted, the call rests on the fitted dose curve; in most records, active means well fitted curve in the direction sought with a large enough effect; inconclusive means small, poorly fitted or top-dose-only effect, or another doubt; inactive means no such curve, though single readings can be large; an effect the other way counts as inactive or inconclusive. On the % scale 0 is the no-effect control and ±100 the full control effect.

Screening CSCC[C@H](NC(=O)[C@H](CC(C)C)NC(=O)CNC(=O)[C@@H]1CCCN1C(=O)[C@H](Cc1ccccc1)NC(=O)[C@H](Cc1ccccc1)NC(=O)[C@H](CC(=O)O)NC(=O)[C@H](Cc1cnc[nH]1)NC(=O)[C@H](CCSC)NC(=O)[C@@H](N)CC(=O)O)C(N)=O returned FBPA Giardia inh 0%.
Screening COc1ccccc1N(CC(=O)N(C)Cc1ccccc1)S(=O)(=O)c1cccs1 returned Pf growth 48h inconclusive, Pf growth 96h inconclusive, HCMV inh -20 and Sm TGR inh -2%.
Cc1cccc(C)c1-n1nnnc1C(c1ccnc2ccccc12)N(Cc1ccccc1)Cc1ccccc1 (centres undefined) was read as HCMV inh -72*.
Screening Cc1ccc(-n2c3c(c(=O)[nH]c2=O)C(NS(=O)(=O)c2ccc(Cl)cc2)(C(F)(F)F)C(=O)N3)cc1 (centres undefined) returned FBPA Giardia inh -20%, Pf growth 48h inconclusive, Pf growth 96h 13µM*, HCMV inh inconclusive and Sm TGR inh 5%.
`COc1cccc(NS(=O)(=O)c2cc(-c3cnc(C4CC4)o3)ccc2C)c1` gave HCMV inh -89* and Sm TGR inh 3%.
Screening Clc1ccc2ncc(-c3nnnn3-c3ccccc3)c(-c3ccccc3)c2c1 returned FBPA Giardia inh -12%, Pf growth 48h inconclusive, Pf growth 96h inconclusive, HCMV inh -36 and Sm TGR inh 4%.
O=C1CCC(=O)N1CCC(c1ccc(F)cc1)c1ccco1 (centres undefined) was read as FBPA Giardia inh -5%, Pf growth 48h inconclusive, Pf growth 96h inconclusive, HCMV inh -13 and Sm TGR inh 45µM*.
CCCNC(=O)C1(C)CCN(CCOc2ccc(Cl)cc2)C1 (centres undefined) was read as HCMV inh 18.
O=C(NC(Cc1ccccc1)c1ccc2c(c1)OCCCO2)c1ccc(F)cc1 (centres undefined) was read as FBPA Giardia inh -6%, Pf growth 96h 9.3µM*, HCMV inh 6 and Sm TGR inh -16%.
O=S1(=O)CC(N2CC=CC2)CN1Cc1cn(Cc2ccc(Cl)cc2)nn1 (centres undefined) was read as HCMV inh -34.
For COCCn1c(C)cc(O)c(C(c2ccccc2OC)N2CCN(c3ccccc3)CC2)c1=O (centres undefined) the results were HCMV inh 10 and Sm TGR inh 3.5µM*.
`Cc1cc(C)cc(NC(=S)N2CCC(c3nc4ccccc4s3)CC2)c1` gave FBPA Giardia inh 0%, Pf growth 48h 28%, Pf growth 96h 50%, HCMV inh -85* and Sm TGR inh 15%.
Screening CCOc1cc(N)c(Cl)cc1C(=O)NCC1CN(Cc2ccc(F)cc2)CCO1 (centres undefined) returned FBPA Giardia inh -13%, Pf growth 48h 7.6µM*, Pf growth 96h 6µM* and HCMV inh -66*!.
`O=C(CN1CCC(n2nnc3cc(F)ccc32)CC1)NCc1ccco1` gave FBPA Giardia inh inconclusive, Pf growth 48h inconclusive, Pf growth 96h -1%, HCMV inh -10 and Sm TGR inh 45µM*.
For CSc1nc2ccccc2n1CC(=O)Nc1ccccc1 the results were FBPA Giardia inh 4%, Pf growth 48h 1%, Pf growth 96h 115%, HCMV inh 55 and Sm TGR inh -25%.
Screening O=S(=O)(Nc1cccnc1Cl)c1ccc2c(c1)OCCO2 returned FBPA Giardia inh 18%, Pf growth 48h 11%, Pf growth 96h 44%, HCMV inh 0 and Sm TGR inh -33%.
CC1=C(C(=O)Nc2ccc(CC(=O)NCc3ccccc3C)cc2)SCCO1 was read as Pf growth 48h 46%, Pf growth 96h inconclusive, HCMV inh -3 and Sm TGR inh 3%.
For O=C(C[n+]1ccccc1)Nc1ccccc1 the results were HCMV inh 50.
`COc1ccc2cc3c(N)nn(C(=O)c4ccc(F)cc4)c3nc2c1` gave FBPA Giardia inh 3%, Pf growth 48h inconclusive, Pf growth 96h inconclusive, HCMV inh -87* and Sm TGR inh -11%.
Screening Cc1csc(NC(=O)c2ccc(C)c(S(=O)(=O)N3CCCCC3)c2)n1 returned FBPA Giardia inh -2%, Pf growth 48h 3.3µM*, Pf growth 96h 4.1µM*, HCMV inh 10 and Sm TGR inh 31%.
COc1ccc(S(=O)(=O)Nc2cccc(C(C)=O)c2)cc1Br was read as FBPA Giardia inh 10%, Pf growth 48h 9%, Pf growth 96h 21% and HCMV inh 10.
COc1ccc(N2CCN(C(=O)c3ccccc3N(C)S(=O)(=O)c3ccc(C)cc3)CC2)cc1 was read as Pf growth 48h inconclusive, Pf growth 96h 10µM*, HCMV inh -32 and Sm TGR inh -20%.
`COc1ccc(OC)c(CN2CCN(C(=O)c3ccc(S(=O)(=O)Nc4ccccc4F)cc3)CC2)c1` gave Pf growth 48h inconclusive, Pf growth 96h inconclusive, HCMV inh -6 and Sm TGR inh 1%.
Cc1nc(N=C(N)N)nc2ccccc12 was read as FBPA Giardia inh 1%, Pf growth 48h inconclusive, Pf growth 96h 6%, HCMV inh -81* and Sm TGR inh -3%.
For O=C(CCc1nc2ccccc2[nH]1)NCc1ccc2c(c1)OCO2 the results were FBPA Giardia inh -8%, Pf growth 48h 8%, Pf growth 96h -14%, HCMV inh 2 and Sm TGR inh -12%.
O=C(CSc1ccc(-c2ccccn2)nn1)Nc1ccc(F)c(F)c1 was read as Pf growth 48h -21%, Pf growth 96h -102%, HCMV inh -90*! and Sm TGR inh 24%.
For CCOC(=O)CNS(=O)(=O)c1c(C)noc1C the results were FBPA Giardia inh -1%, Pf growth 48h 22%, Pf growth 96h 6%, HCMV inh -19 and Sm TGR inh 25µM*.
`C/C(=N/Nc1ccnc2cc(Cl)ccc12)c1ccc(O)cc1` gave Pf growth 48h 0.33µM*, Pf growth 96h 0.29µM*, HCMV inh inconclusive and Sm TGR inh -8%.
Screening CC(C)c1ccc(C(C(=O)NC2CCCCC2)N(C(=O)c2ccccn2)c2cccnc2)cc1 (centres undefined) returned FBPA Giardia inh -2%, Pf growth 48h 10µM*, Pf growth 96h inconclusive, HCMV inh -37 and Sm TGR inh -1%.
Screening CC(C)c1ccc(NC(=O)N2CCc3nc(NCc4cccc(Oc5ccccc5)c4)ncc3C2)cc1 returned HCMV inh -87*.
CCOC(=O)c1c(-c2ccc(C)cc2)csc1NC(=O)c1cc(-c2ccc(OC)cc2)on1 was read as HCMV inh 1 and Sm TGR inh 2%.

Bioassay records (PubChem)
